Data reported in PubChem BioAssay AID588342 (National Center for Advancing Translational Sciences (NCATS), 2011).
Hit rate of the full screen: of about 360,000 compounds, about 25,000 (6.9%) were called active. Entries that show only a call come without a potency. Roughly 9% stayed inconclusive and do not appear here. The call rests on the fitted dose curve; in most records, active means well fitted inhibition curve with a large enough effect; inconclusive means small, poorly fitted or top-dose-only effect; inactive means flat fitted curve, though single readings scatter. Only a selection was taken, and actives are over-represented in it overall.

Each molecule was assayed against Luciferin 4-monooxygenase (Photinus pyralis) (UniProt P08659) (assay: qHTS profiling assay for firefly luciferase inhibitor/activator using purifed enzyme and Km concentrations of substrates (counterscreen for miR-21 project)). Conditions: purified FLuc, luminescence inhibition; series mostly up to 57.5 µM.
Method in brief: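 Purified P. pyralis luciferase (10nM final) with 10uM D-luciferin and 10uM ATP (Km levels) in 50mM Tris acetate pH 7.5, 10mM Mg acetate, 0.01% Tween-20, 0.05% BSA; qHTS 6-point titration, ~60 µM downward; luminescence read.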
Further: nearly all actives have a fitted effect of over 55% in size.
Potency means the concentration at half of the fitted maximal effect.

Chain of Luciferin 4-monooxygenase (Photinus pyralis) (P08659 whole entry, looked up): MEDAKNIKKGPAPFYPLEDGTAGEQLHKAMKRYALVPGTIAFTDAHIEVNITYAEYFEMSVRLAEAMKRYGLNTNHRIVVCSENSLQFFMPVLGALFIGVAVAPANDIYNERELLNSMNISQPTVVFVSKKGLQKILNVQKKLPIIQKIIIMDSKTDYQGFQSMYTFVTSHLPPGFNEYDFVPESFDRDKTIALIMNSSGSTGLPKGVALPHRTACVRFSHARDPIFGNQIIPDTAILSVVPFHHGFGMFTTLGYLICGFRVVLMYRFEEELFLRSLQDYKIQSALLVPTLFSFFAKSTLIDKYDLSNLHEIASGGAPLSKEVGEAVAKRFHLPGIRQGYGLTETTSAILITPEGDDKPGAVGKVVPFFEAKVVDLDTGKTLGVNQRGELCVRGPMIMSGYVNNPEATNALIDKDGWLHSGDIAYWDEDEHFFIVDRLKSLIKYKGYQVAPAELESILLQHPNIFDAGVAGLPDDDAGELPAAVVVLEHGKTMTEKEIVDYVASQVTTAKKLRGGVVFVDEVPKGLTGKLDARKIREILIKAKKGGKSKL

Question: With Cn1c(=O)oc2cc(S(=O)(=O)CCC(=O)NCCc3ccc(Cl)cc3)ccc21 as the molecule, how does the Potency read?
Answer: The Potency was “inactive”.

Question: Cc1ccc(S(=O)(=O)NCCSc2ccccc2)cc1[N+](=O)[O-] was tested. Which Potency did it give?
Answer: The Potency was “inactive”.

Question: For O=C(COc1ccccc1)OCc1cc(=O)n2nc(-c3cccs3)sc2n1, which Potency is on record?
Answer: Its Potency is “inactive”.

Question: Which Potency does the source give for COc1cc(C(=O)OCC(=O)NC23CC4CC(CC(C4)C2)C3)cc(OC)c1OC here?
Answer: Its Potency is “inactive”.

Question: Cc1nc2c(-c3ccccc3)c(C)nn2c(C)c1CCC(=O)NCCc1ccccc1 was tested. Which Potency did it give?
Answer: The Potency was “inactive”.

Question: For CC(=O)Nc1c(C)nn(-c2ccccc2)c1N1CCC(C(=O)Nc2cc(Cl)ccc2C)CC1, which Potency is on record?
Answer: Its Potency is “inactive”.

Question: How did the Potency turn out when CCN(c1ncnc2c1cnn2-c1ccc(C)cc1)C1CCCCC1 was run?
Answer: The Potency was 2.13 µM (active).

Question: With COc1cc(NC(=O)CSc2nc3nc(C)c(Cc4ccc(C)cc4)c(C)n3n2)cc(OC)c1OC as the molecule, how does the Potency read?
Answer: The Potency was “inactive”.

Question: Cc1ccccc1C(=O)Nc1ccc(N2CCCCCC2)cc1 was tested. Which Potency did it give?
Answer: Its Potency is 10.7 µM (active).

Question: CN(Cc1ccccc1)C(=O)c1ccc(COc2ccccc2)cc1 was tested. Which Potency did it give?
Answer: The Potency was “inactive”.

Question: With O=C(Nc1ccncc1)c1ccc(Cl)c([N+](=O)[O-])c1 as the molecule, how does the Potency read?
Answer: The Potency was “inactive”.

Question: Which Potency does the source give for Cc1ccc(C(=O)Nc2nc(N)n(-c3ccccc3)n2)cc1 here?
Answer: Its Potency is 23.9 µM (active).

Question: Which Potency does the source give for O=C(/C=C/c1c(F)cccc1Cl)Nc1nn[nH]n1 here?
Answer: The Potency was “inactive”.

Question: CCOC(=O)c1cc(-c2ccc(OC)c(S(=O)(=O)Nc3ccc(OC)cc3OC)c2)on1 was tested. Which Potency did it give?
Answer: The Potency was “inactive”.

Question: Which Potency does the source give for O=C(Cn1cc(C(=O)c2cccs2)c2ccccc21)NCc1cccs1 here?
Answer: Its Potency is 19 µM (active).

Question: With COc1ccc(S(=O)(=O)N2CCCCC2)cc1C(=O)NC1CCS(=O)(=O)C1 (centres undefined) as the molecule, how does the Potency read?
Answer: The Potency was “inactive”.

Question: How did the Potency turn out when Cc1ccsc1CN(C(=O)c1oc2ccc(Br)cc2c1C)C1CCS(=O)(=O)C1 (centres undefined) was run?
Answer: The Potency was “inactive”.

Question: Which Potency does the source give for CC1=CC(=C(C#N)c2nc3ccccc3s2)C=C(C)N1c1ccc(F)cc1F here?
Answer: Its Potency is 1.35 µM (active).

Question: With CC(C)c1ccc(NC(=O)COC(=O)c2ccc(CN3CCCC3=O)cc2)cc1 as the molecule, how does the Potency read?
Answer: The Potency was “inactive”.

Question: CCCc1nc2c(C)cc(-c3nc4ccccc4n3C)cc2n1Cc1ccc(-c2ccccc2C(=O)O)cc1 was tested. Which Potency did it give?
Answer: The Potency was 13.5 µM (active).

Question: With O=C(CC(=O)N/N=C\c1ccc(F)cc1)NCCc1ccccc1 as the molecule, how does the Potency read?
Answer: The Potency was “inactive”.

Question: How did the Potency turn out when CC(C)c1c(C(=O)N/N=C/c2ccc(-c3ccccc3)cc2)nnn1-c1nonc1N was run?
Answer: Its Potency is “inactive”.

Question: O=C(COC(=O)c1ccc2ncsc2c1)Nc1ccc(Cl)cc1 was tested. Which Potency did it give?
Answer: Its Potency is “inactive”.

Question: With COC(=O)C1=CO[C@@H](O[C@@H]2O[C@H](CO)[C@@H](O)[C@H](O)[C@H]2O)C2C1C[C@H](O)[C@@H]2C (some centres undefined) as the molecule, how does the Potency read?
Answer: Its Potency is “inactive”.

Question: With CCOC(=O)c1cc(OC(=O)c2ccccc2Cl)n(-c2ccccc2)n1 as the molecule, how does the Potency read?
Answer: Its Potency is “inactive”.

Question: Which Potency does the source give for CCOC(=O)c1cnc(SCC(=O)Nc2ccccc2C(=O)OC)nc1N here?
Answer: The Potency was “inactive”.

Question: Which Potency does the source give for Cc1ccc(OCCSc2nc(C)c(Cc3ccccc3)c(=O)[nH]2)cc1 here?
Answer: Its Potency is “inactive”.

Question: With CC1=C(c2ccc(C)cc2)S(=O)(=O)NC1=NCCCN1CCN(c2cc(C)ccc2C)CC1 as the molecule, how does the Potency read?
Answer: Its Potency is “inactive”.

Question: For COc1ccccc1NC(=O)c1oc2ccccc2c1NC(=O)COc1ccccc1OC, which Potency is on record?
Answer: The Potency was “inactive”.

Question: Cc1ccc(-n2c(C)cc(C(=O)CSc3nnc4ccccn34)c2C)cc1 was tested. Which Potency did it give?
Answer: The Potency was 2.13 µM (active).

Question: COCCCNC(NC(=O)c1ccc(C)cc1)C(Cl)(Cl)Cl (centres undefined) was tested. Which Potency did it give?
Answer: Its Potency is “inactive”.

Question: How did the Potency turn out when CC(=O)Nc1ccc(C(=O)Nc2nc(-c3cc(C)n(Cc4ccccc4)c3C)cs2)cc1 was run?
Answer: Its Potency is “inactive”.

Question: For Cc1cc(/C=C2/NC(=O)NC2=O)c(C)n1-c1cccnc1, which Potency is on record?
Answer: Its Potency is 15.1 µM (active).

Question: Cc1cccc(-c2nc(SCC(=O)Nc3cc(C)on3)c3c(=O)n(C)c(=O)n(C)c3n2)c1 was tested. Which Potency did it give?
Answer: Its Potency is “inactive”.

Question: Which Potency does the source give for COc1ccc(-c2c(C)c3ccc(O)c(CN4CCCC4)c3oc2=O)cc1OC here?
Answer: The Potency was “inactive”.

Question: How did the Potency turn out when COc1ccc(-c2cn3c(C)c(C(=O)Nc4cc(C)cc(C)c4)sc3n2)cc1 was run?
Answer: Its Potency is “inactive”.

Question: With Cc1cc(F)ccc1NC1(c2ccccc2)C(=O)c2ccccc2C1=O as the molecule, how does the Potency read?
Answer: Its Potency is “inactive”.

Question: With O=C(/C=C/c1ccc(Cl)cc1)Nc1ccc(Br)cn1 as the molecule, how does the Potency read?
Answer: The Potency was “inactive”.

Question: How did the Potency turn out when CCCN(CCC)CCNC(=O)Cn1cnc2sc(C)c(S(=O)(=O)N3CCC(C)CC3)c2c1=O was run?
Answer: Its Potency is “inactive”.

Question: Cc1ccc(C)c(OCC(=O)NNC(=O)C2CCC2)c1 was tested. Which Potency did it give?
Answer: The Potency was “inactive”.

Question: COc1cccc(OC)c1C(=O)Nc1ccc2c(c1)n(C)c(=O)n2C was tested. Which Potency did it give?
Answer: The Potency was “inactive”.

Question: Which Potency does the source give for Cn1nnnc1SCCCNCc1ccc(Cl)cc1 here?
Answer: The Potency was “inactive”.

Question: With CCC(=O)Nc1nc(C)c(C(=O)Nc2cccc(Cl)c2)s1 as the molecule, how does the Potency read?
Answer: Its Potency is “inactive”.

Question: COc1cc(C)c(Cl)cc1S(=O)(=O)n1ccnc1 was tested. Which Potency did it give?
Answer: Its Potency is “inactive”.

Question: Which Potency does the source give for COc1cccc(CNC(=O)c2ccc3c(c2)N(Cc2ccc(C(F)(F)F)cc2)C(=O)c2ccccc2S3)c1OC here?
Answer: Its Potency is “inactive”.

Question: How did the Potency turn out when COc1ccc(CN2C(=O)C(C)S/C2=N/N=C/c2ccco2)cc1 (centres undefined) was run?
Answer: Its Potency is 15.1 µM (active).

Question: Which Potency does the source give for CCS(=O)(=O)N1Cc2ccccc2CC1C(=O)Nc1nc2ccc(F)cc2s1 (centres undefined) here?
Answer: The Potency was 15.1 µM (active).

Question: Which Potency does the source give for O=C(NCCc1c[nH]c2ccccc12)C1CCN(Cc2ccc(Br)cc2)CC1 here?
Answer: The Potency was “inactive”.

Question: Which Potency does the source give for COc1ccccc1CCC(=O)NNC(=O)c1ccncc1 here?
Answer: Its Potency is “inactive”.

Question: For Cc1ccc(-c2nn3c(=O)cc(CN4CCN(C(=O)Nc5cccc(C(F)(F)F)c5)CC4)nc3s2)cc1, which Potency is on record?
Answer: Its Potency is “inactive”.

Question: How did the Potency turn out when Cc1ccc2nc(/C(C#N)=C\c3ccc(OC(=O)c4cccs4)cc3)[nH]c2c1 was run?
Answer: The Potency was “inactive”.

Question: For COCCNC(=S)N1CCC(NC(=O)C23CC4CC(CC(C4)C2)C3)CC1, which Potency is on record?
Answer: The Potency was “inactive”.

Question: With O=C(CCc1ccccc1)Nc1nn[nH]n1 as the molecule, how does the Potency read?
Answer: Its Potency is “inactive”.

Question: For Cc1cc(C(=O)N/N=C\C(Br)=C\c2ccccc2)c(C)o1, which Potency is on record?
Answer: The Potency was 8.49 µM (active).

Question: COC(=O)c1cc(NC(=O)c2ccco2)ccc1N1CCOCC1 was tested. Which Potency did it give?
Answer: The Potency was “inactive”.

Question: Which Potency does the source give for O=c1c2ccccc2nc2n1C(CSc1ccc(Cl)cc1)CN2 (centres undefined) here?
Answer: The Potency was “inactive”.

Question: How did the Potency turn out when CSCCC(NC(=O)c1ccco1)C(=O)Nc1cc(C)ccn1 (centres undefined) was run?
Answer: The Potency was 15.1 µM (active).

Question: With N#Cc1nc(/C=C/c2ccc(F)cc2)oc1NCc1ccc(F)cc1 as the molecule, how does the Potency read?
Answer: The Potency was “inactive”.

Question: C/C(=N\NC(=O)Cc1ccc(Br)cc1)c1cccnc1 was tested. Which Potency did it give?
Answer: Its Potency is “inactive”.

Question: Which Potency does the source give for CCN(C(=O)CSc1nnc(-c2ccc(OC(F)F)cc2)n1N)C1CCS(=O)(=O)C1 (centres undefined) here?
Answer: Its Potency is “inactive”.

Question: How did the Potency turn out when C=CCNC(=S)NNC(=O)COc1c(Cl)cc(Cl)cc1Cl was run?
Answer: Its Potency is “inactive”.

Question: CCc1ccc(CNC(=O)CCc2nc(-c3cccs3)no2)cc1 was tested. Which Potency did it give?
Answer: Its Potency is “inactive”.

Question: CN(C)/C=C1\C=C(c2ccccc2)OC1=O was tested. Which Potency did it give?
Answer: The Potency was “inactive”.

Question: Which Potency does the source give for O=C(CCNC(=O)c1ccc(Br)cc1)NCCCc1ccccc1 here?
Answer: Its Potency is “inactive”.

Question: How did the Potency turn out when COc1ccc(OC)c(NC(=O)c2cnn(-c3ccccc3Cl)c2NC(=O)c2ccco2)c1 was run?
Answer: The Potency was “inactive”.

Question: How did the Potency turn out when CC(C)(C)NC(=O)NCc1ccco1 was run?
Answer: Its Potency is “inactive”.

Question: For COn1c(-c2ccc(Cl)cc2Cl)nc2ncccc21, which Potency is on record?
Answer: The Potency was “inactive”.

Question: How did the Potency turn out when O=C(NCC(c1ccc(Cl)cc1)N1CCOCC1)c1ccccc1F (centres undefined) was run?
Answer: Its Potency is “inactive”.

Question: For CCCc1cc(=O)oc2c(C)c(OCC(=O)Nc3ccccn3)ccc12, which Potency is on record?
Answer: The Potency was 1.69 µM (active).
